Marburg entry: blocks Marburg virus binding or cell entry | Marburg virus pseudotype entry/binding inhibition, cell-based | Potency, µM (titrated, usually from 49.2 µM), without a hit: at the top dose activity change, negative = inhibition, most hits filed as inhibitors | 18,000 tested, 6.5% active
LASV entry inh: inhibitors of Lassa virus binding or entry into cells | Lassa virus pseudotyped entry inhibition, cell-based qHTS | Potency, µM (series often up to 49.2 µM), for the others: at the top dose activity change, negative = inhibition, actives largely listed as inhibitors | 18,000 tested, 4.1% active | AID 720533
* hit, by the source's call; ? = inconclusive; nt = no result shown; ! = repeats disagree; [ ] = dose if it differs, or a comment. Shown are actives, neighbours in structure and some others; about 8% of the full set was active somewhere. Calls follow the shape of the full dose curve; tested in HEK293 cells. % is scaled to controls: 0 for no effect and ±100 for the full control effect; potency is read from the fitted curve at half-maximal effect.

SMILES	Marburg entry	LASV entry inh
C[C@@H]1CCC[C@H](C)N1	-8.6%[17.8 µM]	8.3%[17.8 µM]
N[C@@H](CCCCP(=O)(O)O)C(=O)O	8.2%	-0.9%
CSCC[C@H](NC(=O)[C@H](Cc1c[nH]c2ccccc12)NC(=O)CCNC(=O)OC(C)(C)C)C(=O)N[C@@H](CC(=O)O)C(=O)N[C@@H](Cc1ccccc1)C(N)=O	1.3%	3.2%
Cc1ccccc1CN1[C@H](C)[C@@H](c2ccccc2)Oc2c(Cl)cccc2S1(=O)=O	17.8%	16.2%
C=C1CCC(O)C/C1=C/C=C1\CCC[C@]2(C)[C@@H]([C@H](C)CCCC(C)C)CC[C@@H]12 (stereo partly specified)	-17.0%	-15.6%
O=C(NC(CC1=CCCCC1)c1ccc2c(c1)OCO2)C(F)(F)F (stereo unspecified)	47.2%[8.59 µM]	26.8%[8.59 µM]
Cc1ncc2c(c1CNS(=O)(=O)N(C)C)CCN(C(=O)c1[nH]c3ccc(Cl)cc3c1C)C2	?	-21.5%
COc1ccc2c(c1)OC(C)CN(CCNC(=O)c1cc3cc(F)ccc3[nH]1)C2 (stereo unspecified)	-5.9%	-16.8%
Cc1ncc2c(c1CNC(=O)CN1CCCC1)CCN(C(=O)c1ccc(F)cc1F)C2	?	-4.6%
O=C(OCc1cn([C@@H]2C[C@H](c3ccccc3)N(CC3CCCCC3)C[C@@H]2O)nn1)c1ccccc1	-29.2%	-21.4%
CCCCCC(=O)O[C@]1(C(C)=O)CC[C@H]2[C@@H]3CCC4=CC(=O)CC[C@]4(C)[C@H]3CC[C@@]21C	?	31.6µM*
COc1ccc(O[C@H]2C=C[C@@H](c3ccccc3)O[C@H]2COC(=O)CCC(C)=NOC[C@@H](O)COCc2ccco2)cc1	9.9%[8.59 µM]	nt
O=C(O)c1cccc(-c2noc(-c3ccccc3F)n2)c1	3.16µM*	8.91µM*
OCc1ccc(-c2nn(Cc3ccccc3)c3ccccc23)o1	14.1µM*	?
O=C1CSC2(CCN(CCCN3c4ccccc4Sc4ccc(Cl)cc43)CC2)N1	22.4µM*	?
CCCCCCCCCCCCCCCC[N+](C)(C)CCN(Cc1ccc(OC)cc1)c1ncccn1	-10.8%[17.8 µM]	4.3%[17.8 µM]
COC(=O)[C@]12C[C@@H]3CCN(C(=O)N[C@@H]1c1ccccc1)[C@@]32C	75.7%[8.59 µM]	nt
CNC(=O)c1cc(Oc2ccc(NC(=O)Nc3ccc(Cl)c(C(F)(F)F)c3)cc2)ccn1	12.6µM*	7.94µM*
Cc1ccn(CCC(=O)NCC2Cc3cc(Cl)cc(-c4ccc5[nH]ccc5c4)c3O2)n1 (stereo unspecified)	?	0.9%
COC(=O)C1CCN(Cc2ccc3c(c2)CN(C(=O)c2ccc4nc(C)c(C)nc4c2)CCO3)CC1	6.3%	-2.8%
COc1c2c(c(CC=C(C)C)c3oc(=O)c(-c4ccc(O)cc4)c(O)c13)OC(C)(C)C=C2	1.9%	-5.0%
C=C1C(=C/C=C2\CCC[C@]3(C)[C@@H]([C@H](C)/C=C/[C@@H](O)C4CC4)CC[C@@H]23)C[C@@H](O)C[C@@H]1O	-24.8%	14.1µM*
CN(Cc1cnc2nc(N)nc(N)c2n1)c1ccc(C(=O)N[C@H](CCC(=O)O)C(=O)O)cc1	31.6µM*	-12.3%[17.8 µM]
CN1CCN(CCCN2c3ccccc3Sc3ccc(Cl)cc32)CC1	10µM*	20µM*!
C[C@@H](O)[C@H]1C(=O)N2C(C(=O)[O-])=C(SC3Cn4cnc[n+]4C3)[C@H](C)[C@H]12 (stereo partly specified)	6.4%	-10.3%
Cn1cnc2c(NCc3ccccc3)nc(NCCO)nc21	2.5%	-1.5%
NCCNS(=O)(=O)c1ccc(Cl)c2ccncc12	-4.7%	18.8%
COC(=O)N1C(C)=Cc2ccccc2C1CC(C)=O (stereo unspecified)	0.7%	-8.7%

Source: PubChem (National Center for Advancing Translational Sciences (NCATS))
